The record followed here is PubChem BioAssay (NCATS).

Inconclusive results are not listed. A number with no mark means an inactive call. The source made the active and inactive calls. Calls come from the whole dose curve; as a rule, active = well fitted curve in the direction sought with a large enough effect; inconclusive = small, poorly fitted or top-dose-only effect, or another doubt; inactive = no such curve, though single readings can be large; an effect the other way counts as inactive or inconclusive.

One assay concerns CRL-7250. As to the kind of experiment: Cytotoxic Profiling of Annotated Libraries Using Quantitative High-Throughput Screening (AID 1296008). For max response: % is set by controls: 0 for no effect and ±100 for the full control effect. Note: nearly all actives have a fitted effect of over 60% in size. The conditions noted are these: Five cell lines viability, CellTiter-Glo ATP luminescence, 48-72 h; max response: hits give low values. The method in brief:
(§1)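 Cytotoxicity was measured as CellTiter-Glo ATP luminescence, read after 10 min at room temperature. Compound treatment of the cells lasted 48 or 72 hr at 37 degrees Celsius in a qHTS format.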
Background: In ATP-based viability assays light output follows the ATP content of the culture.

For the next assay, the system named is HEK293. The description is as above. To be noted: Five cell lines viability, CellTiter-Glo ATP luminescence, 48-72 h; max response: hits give low values. The method in brief:
as §1

In assay [1] the test system is HaCat. Described as above. The conditions noted are these: Five cell lines viability, CellTiter-Glo ATP luminescence, 48-72 h; max response: hits give low values. The method in brief: as §1
The test system of another assay is KB-3-1. The assay is described as above. The conditions noted are these: Five cell lines viability, CellTiter-Glo ATP luminescence, 48-72 h; max response: hits give low values. A digest of the protocol:
as §1

Assay [2] concerns NIH3T3. Described as above. The conditions noted are these: Five cell lines viability, CellTiter-Glo ATP luminescence, 48-72 h; max response: hits give low values. A digest of the protocol: as §1
The subject of assay [3] is HACAT. As to the kind of experiment: qHTS assay to identify novel small-molecules to repurpose for Merkel cell carcinoma treatment (AID 1296009). Note: nearly all actives have a fitted effect of over 60% in size. To be noted: MCC and control cell lines, CellTiter-Glo viability, 72 h; at 44.8 µM (top of the series) unless noted. A digest of the protocol: (§2)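 72 hr, 37 degree celsius; NPC 8-pt / MIPE 11-pt dose response; compound pinned in DMSO; CellTiter-Glo, 10 min RT, luminescence; normalized to no-cell and DMSO controls.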
In general terms: In qHTS, concentration-response curves come from the screen itself.

In assay [4] the test system is NIH3T3. The assay is described as above. The conditions noted are these: MCC and control cell lines, CellTiter-Glo viability, 72 h; at 44.8 µM (top of the series) unless noted. A digest of the protocol: as §2
The test system of a further assay is C33A. As to the kind of experiment: Primary qHTS to identify gynecologic anti-cancer compounds using libraries of approved drugs and bioactive compounds (AID 1345084). For activity change, negative = cytotoxicity: % is set by controls: 0 for no effect and ±100 for the full control effect. Note: nearly all actives have a fitted effect of over 55% in size. Note: potency is the fitted concentration of half-maximal effect. To be noted: Gynecologic cancer cell panel viability, ATPlite luminescence, 48 h; series mostly up to 57.5 µM. A digest of the protocol: (§3)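 Cells, 1,000 per well, were allowed to settle for 16 h at 37 C before compound addition. Five concentrations were tested for 48 h, and viability was read by ATPlite luminescence after 15 min at room temperature.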

A further assay relates to CAOV3. Described as above. The conditions noted are these: Gynecologic cancer cell panel viability, ATPlite luminescence, 48 h; series mostly up to 57.5 µM. A digest of the protocol:
as §3

Another assay concerns CASKI. The description is as above. To be noted: Gynecologic cancer cell panel viability, ATPlite luminescence, 48 h; series mostly up to 57.5 µM. The method in brief: as §3
For a further assay, the system named is Es-2. The description is as above. The conditions noted are these: Gynecologic cancer cell panel viability, ATPlite luminescence, 48 h; series mostly up to 57.5 µM. The method in brief: as §3
In another assay the test system is HeLa. The assay is described as above. To be noted: Gynecologic cancer cell panel viability, ATPlite luminescence, 48 h; series mostly up to 57.5 µM. The method in brief: as §3
The next assay has as its system Hek293T. The assay is described as above. To be noted: Gynecologic cancer cell panel viability, ATPlite luminescence, 48 h, control line for the selectivity index; series mostly up to 57.5 µM. The method in brief:
as §3

The subject of another assay is OV90. The description is as above. The conditions noted are these: Gynecologic cancer cell panel viability, ATPlite luminescence, 48 h; series mostly up to 57.5 µM. A digest of the protocol:
as §3

The test system of the next assay is JEG-3. Described as above. The conditions noted are these: Gynecologic cancer cell panel viability, ATPlite luminescence, 48 h; series mostly up to 57.5 µM. A digest of the protocol: as §3

Regarding `C/C1=C\CC[C@]2(C)O[C@H]2C(=O)c2c(C)coc2C1`, the max response in the assay on CRL-7250 is 1.23%; in the assay with HEK293, -1.35%; in the assay with KB-3-1 it was -3.14%. Besides, the result in the assay with HaCat [1], with NIH3T3 [2], in the assay with HACAT [3], in the assay with NIH3T3 [4] and in the assay on CASKI was inactive. Further, the Potency with C33A is 7.94 µM (active); with CAOV3, 15.8 µM (active); in the assay with Es-2, 11.2 µM (active); in the assay with HeLa, 7.94 µM (active); in the assay on Hek293T it was 10 µM (active). Also, the Potency entry in the assay with OV90 is “inactive”.

In the case of `CC1(C)CCC2(C(=O)O)C(O)CC3(C)C(=CCC4C5(C)CCC(OC6OC(CO)C(O)C(O)C6OC6OC(CO)C(O)C(O)C6OC6OCC(O)(CO)C6O)C(C)(C)C5CCC43C)C2C1` (configuration not stated), the max response is -4.69% in the assay on CRL-7250 and -13.6% with HEK293. In addition, the molecule was classed as inactive in the assay on HaCat [1], with KB-3-1 and in the assay with NIH3T3 [2]. The outcome in the assay with HACAT [3] and in the assay with NIH3T3 [4] was “inactive [at 9.27 µM]” in each case. Also, the activity change, negative = cytotoxicity in the assay with C33A is -3% [at 11.6 µM]; with CAOV3, 12.3% [at 11.6 µM]; in the assay on CASKI, -10.6% [at 11.6 µM]; with Es-2, -1.15% [at 11.6 µM]; with Hek293T it was 13.1% [at 11.6 µM]; in the assay with JEG-3, -1.43% [at 11.6 µM]. Besides, the activity change, negative = cytotoxicity in the assay with OV90 is -4.37% [at 11.6 µM].

For the molecule `C=C(C(=O)O)C1CC(OC(=O)CC(C)CC)C2(C)CCCC(=C)C2C1` (configuration not stated), the max response in the assay on CRL-7250 is 4.7%; in the assay with HEK293, 4.07%; in the assay on KB-3-1, 2.84%. Further, the call in the assay on HaCat [1], in the assay on NIH3T3 [2], in the assay on HACAT [3], in the assay on NIH3T3 [4] and in the assay with CASKI was inactive. For the same molecule, the Potency entry in the assay with C33A, in the assay with Es-2, with HeLa, in the assay on Hek293T, with JEG-3 and with OV90 was “inactive” in each case.

In the case of `O=C(O)c1ccc(NC(=O)[C@H](CC2CCCC2)n2cnc(C(F)(F)F)c2)nc1`, the values for the max response in the assay on CRL-7250 and in the assay with HEK293 were -11.6% and -11%, respectively. Besides, the result in the assay with HaCat [1], with KB-3-1, in the assay with NIH3T3 [2], in the assay with HACAT [3], in the assay with NIH3T3 [4] and in the assay on CASKI was inactive. In addition, the Potency result with C33A, with CAOV3, with Es-2, with Hek293T, with JEG-3 and with OV90 was “inactive” throughout.

`CC1CC(=O)C2C(O)(C1)CC(O)C13OC1c1c(O)cccc1C(=O)C23O` (configuration not stated): the result in the assay with CRL-7250, in the assay with HaCat [1], in the assay on NIH3T3 [2], with HACAT [3], with NIH3T3 [4] and in the assay with CASKI was inactive. The max response in the assay with HEK293 was -12.4%; in the assay on KB-3-1, 3.15%. The Potency result in the assay on C33A, in the assay on CAOV3, with Es-2, in the assay with HeLa, in the assay on JEG-3 and with OV90 was “inactive” each time.

Regarding `O=C(C[C@@H]1C(C(=O)O)=CO[C@@H](O[C@@H]2O[C@H](CO)[C@@H](O)[C@H](O)[C@H]2O)/C1=C\CO)OCCc1ccc(O)c(O)c1`, the results for the max response with CRL-7250, with HEK293 and in the assay on KB-3-1 were -2.34%, 2.23% and 9.2%, respectively. In addition, the call in the assay on HaCat [1], with NIH3T3 [2] and in the assay with CASKI was inactive. The outcome in the assay with HACAT [3] and in the assay on NIH3T3 [4] was “inactive [at 17.4 µM]” each time. The Potency entry with C33A, in the assay on Es-2, in the assay with HeLa, in the assay with Hek293T, with JEG-3 and in the assay with OV90 was “inactive” throughout.

Regarding `CC1CCC2(C(=O)OC3OC(CO)C(O)C(O)C3O)CCC3(C)C(=CCC4C5(C)CCC(O)C(C)(CO)C5CCC43C)C2C1(C)O` (configuration not stated), the outcome in the assay with CRL-7250, with HaCat [1], in the assay with KB-3-1, in the assay on NIH3T3 [2] and with CASKI was inactive. Besides, the max response in the assay on HEK293 is -1.85%. In addition, the outcome in the assay on HACAT [3] and in the assay on NIH3T3 [4] was “inactive [at 17.4 µM]” in each case. For the same molecule, the Potency entry in the assay on C33A, in the assay on Es-2, in the assay with HeLa, in the assay with Hek293T, in the assay with JEG-3 and in the assay on OV90 was “inactive” each time.

For `O=C(O)C[C@H]1CCC(=O)[C@@H]1C/C=C\CCO`, the result in the assay on CRL-7250, with HaCat [1], in the assay with NIH3T3 [2], in the assay on HACAT [3], with NIH3T3 [4] and in the assay on CASKI was inactive. Further, the values for the max response in the assay with HEK293 and in the assay on KB-3-1 were 0.813% and 0.282%, respectively. For the same molecule, the Potency result in the assay with C33A, with CAOV3, in the assay with Es-2, in the assay with HeLa, with Hek293T and with JEG-3 was “inactive” each time. The Potency result with OV90 is “inactive”.

Take `CC1OC(OC2CCC3(C)C(CCC4(C)C3C=CC35OCC6(CCC(C)(C)CC63)CCC45C)C2(C)CO)C(OC2OC(CO)C(O)C(O)C2O)C(O)C1OC1OC(CO)C(O)C(O)C1O` (configuration not stated): the max response with CRL-7250 was -0.103%; with HEK293, -1.62%. Besides, the result with HaCat [1], with KB-3-1 and in the assay on NIH3T3 [2] was inactive. In addition, the outcome with HACAT [3] and with NIH3T3 [4] was “inactive [at 9.27 µM]” in each case. Moreover, the activity change, negative = cytotoxicity in the assay on C33A is 0.873% [at 11.6 µM]; in the assay with CAOV3, 14% [at 11.6 µM]; in the assay on CASKI, 3.54% [at 11.6 µM]; with Es-2, -0.667% [at 11.6 µM]; in the assay on HeLa, 5.87% [at 11.6 µM]; in the assay with Hek293T it was 6.69% [at 11.6 µM]. Also, the activity change, negative = cytotoxicity is 8.45% [at 11.6 µM] in the assay on JEG-3 and -14.8% [at 11.6 µM] in the assay with OV90.

Take `C[C@@H]1O[C@@H](OC(=O)Cc2ccccc2)[C@H](O)[C@H](O)[C@H]1O`: the max response in the assay on CRL-7250 is 2.73%; in the assay on HEK293, -2.15%; in the assay with KB-3-1, 6.7%. For the same molecule, the molecule was called inactive with HaCat [1], in the assay on NIH3T3 [2], in the assay on HACAT [3], in the assay with NIH3T3 [4] and with CASKI. Also, the Potency entry with C33A, with CAOV3, with Es-2, with HeLa, in the assay with Hek293T and with JEG-3 was “inactive” throughout. The Potency entry in the assay with OV90 is “inactive”.

Consider `O=C(O)C1(c2ccc(-c3ccc(Cl)c(Cl)c3)c(F)c2)CC1`, for which the max response with CRL-7250 is 2.78%; in the assay with HEK293 it was -11.7%; in the assay on KB-3-1, -5.77%. Further, the molecule was classed as inactive in the assay with HaCat [1], in the assay with NIH3T3 [2], in the assay on HACAT [3], in the assay with NIH3T3 [4] and in the assay on CASKI. In addition, the Potency result with C33A, in the assay on Es-2, in the assay on HeLa, in the assay with Hek293T, in the assay on JEG-3 and in the assay with OV90 was “inactive” throughout.
